# Screening data as filed in PubChem.
# In the library only some 11% were active in any assay of this set; here they are far more common.
# ALDH1A1 inh: inhibitors of human aldehyde dehydrogenase 1A1; P00352; Purified ALDH1A1, NADH fluorescence, propionaldehyde substrate; Potency, µM (highest dose often 75.3 µM), without a hit: at the top dose activity, negative = inhibition, usual class: inhibitors; actives 7.3% (n = 220,000); AID 1030;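 also: potency is read from the fitted curve at half-maximal effect; plate controls were no enzyme wells and a reference inhibitor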
# Target sequence (P00352 whole entry, looked up): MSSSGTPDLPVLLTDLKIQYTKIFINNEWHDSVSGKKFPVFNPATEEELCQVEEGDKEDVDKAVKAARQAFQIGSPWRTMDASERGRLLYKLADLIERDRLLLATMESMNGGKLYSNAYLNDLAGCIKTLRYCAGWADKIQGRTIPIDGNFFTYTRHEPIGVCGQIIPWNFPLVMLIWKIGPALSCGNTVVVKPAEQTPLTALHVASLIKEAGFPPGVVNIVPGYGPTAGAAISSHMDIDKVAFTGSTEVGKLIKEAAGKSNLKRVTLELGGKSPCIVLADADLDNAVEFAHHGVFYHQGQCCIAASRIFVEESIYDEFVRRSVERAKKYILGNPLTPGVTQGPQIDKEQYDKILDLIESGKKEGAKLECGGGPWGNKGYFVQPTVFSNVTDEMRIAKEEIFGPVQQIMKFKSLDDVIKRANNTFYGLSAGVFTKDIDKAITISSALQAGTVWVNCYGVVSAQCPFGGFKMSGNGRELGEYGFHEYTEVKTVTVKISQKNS
# HPGD inh: blocks human HPGD enzyme activity | purified HPGD, NADH fluorescence kinetic, PGE2 substrate | Potency, µM, without a hit: top-dose activity change, negative = inhibition, hits mostly inhibitors | P15428 | actives 4.3% (n = 150,000); also: potency is read from the fitted curve at half-maximal effect
#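 NADH formation kinetics: reaction with 30 uM PGE2 and 1 mM NAD+ (final), 20 nM enzyme, Tris-HCl pH 8 with Tween 20, after 15 min compound preincubation at room temperature. Fluorescence change, last versus first of five reads.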
# PNC inhibitor: perinucleolar compartment assembly inhibition; PC3M PTB-GFP, PNC prevalence imaging, 16 h; stronger effect = lower value; activity change (PNC), negative = inhibition, % at 10 µM; actives 3.1% (n = 140,000);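 active = readout at or below -70, meaning at least 70% loss of cells showing the perinucleolar compartment, a nuclear body marking cancer cells; inconclusive = readout between -30 and a set limit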;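 also: plate controls were DMSO wells for no effect and camptothecin positive control wells for full effect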
#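 Compounds are pinned in duplicate onto adhered PC3M cells stably expressing GFP-tagged PTB and incubated 16 h at 37 C. Cells are then fixed, nuclei stained with Hoechst, and PNC-positive cells counted.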
# Active calls of the source: *; ? = inconclusive; · = no result given; [ ] = remark or other dose. Unless noted, calls follow the shape of the dose curve; as a rule, active = well fitted inhibition curve with a large enough effect (not every such curve was filed as active); inconclusive = small, poorly fitted or top-dose-only effect, or another doubt; inactive = no such curve, though single readings can be large or run the other way. Unless noted, % is scaled to controls: 0 for no effect and ±100 for the full control effect.
SMILES,ALDH1A1 inh,HPGD inh,PNC inhibitor
COc1ccc(CCNC(=O)CSc2ccc3ccccc3c2)cc1OC,-2%,·,16
O=C(CCc1nnc(CCC2CCCCC2)o1)NCc1ccon1,-6%,·,·
Cc1ccc(Cl)cc1N1CCN(S(=O)(=O)c2ccc3c(c2)oc(=O)n3C)CC1,6%,-6%,-16
CNC(=O)C1(C)C=CCN1C(=O)OC (stereo unspecified),4%,-1%,·
CCCOc1ccccc1C1CC(=O)Nc2cc3c(cc21)OCCO3 (stereo unspecified),-10%,-12%,-116*
O=C(Cc1cccs1)Nc1cccnc1,-5%,-6%,13
Cc1cc(C)cc(OCC(=O)N2Cc3ccccc3CC2C(=O)O)c1 (stereo unspecified),13%,·,·
Cc1ccc(-c2csc(N(C)C(=O)c3c(C)nn(-c4ccccc4)c3Cl)n2)cc1,-9%,-17%,-99*
CC(=O)c1c(COC(=O)c2ccccc2)nc2ccccc2[n+]1[O-],?,14µM*,17
CC1CN(C(=O)c2ccc3c(c2)OCO3)CC(C)O1 (stereo unspecified),13%,25µM*,?
Cc1ccc(C(=O)NC(C)CCc2ccccc2)cc1[N+](=O)[O-] (stereo unspecified),?,-16%,54
COc1ccccc1CN(C)CC(=O)NC1CCCc2ccccc21 (stereo unspecified),11%,·,·
Cc1cc(C(F)(F)F)n(-c2nc(C(=O)NNS(=O)(=O)c3ccccc3)cs2)n1,-2%,-1%,?
O=C(O)c1c(Cl)cccc1Cl,-6%,-9%,·
COc1cc(/C=N/OCC(=O)NC2CCCCC2)ccc1OCc1ccccc1,22µM*,-22%,?
CCC(=O)CC(NC(=O)OC)c1ccccc1 (stereo unspecified),1%[13.5 µM],·,·
COc1ccc(C2C(C(=O)N3CCOCC3)c3ccccc3C(=O)N2c2ccc(OC)cc2)cc1 (stereo unspecified),14µM*,-10%,42
COc1ccccc1N(CC(=O)Nc1cccnc1)S(C)(=O)=O,10%,-6%,-7
CC1CCN(C(=O)Cn2cc3c(n2)CCCC3)CC1,6%,-6%,-19
Cc1ccc(NC(=S)NC2CCN(Cc3ccccc3)CC2)cc1,?,-8%,-119*
Cc1c(CNC(=O)c2cnn3c2NC(c2ccc(Br)cc2)CC3C(F)(F)F)cnn1C (stereo unspecified),5%,-4%,-123*
COC(=O)CN(c1cccc(F)c1)S(C)(=O)=O,5%,-15%,11
Cc1ccc(S(=O)(=O)Nc2cc(C(C)C)c(O)cc2C)cc1,2µM*,-8%,-14
CN(C)c1cccc(C(=O)NCc2ccc(Cl)cc2)c1,-14%,·,·
Cc1cc(C)nc(N(C#N)Cc2ccccc2)n1,14µM*,-19%,-17
SMILES,ALDH1A1 inh,HPGD inh,PNC inhibitor
C/C(=N\NC(=O)c1cc(C(C)C)[nH]n1)c1ccco1,3%,22µM*,5
CCNC(=O)NS(=O)(=O)c1cnccc1Nc1cccc(Cl)c1,1%,1%,-90*
CC(C)(C)NC(=O)c1oc2ccccc2c1COc1ccccc1,1%,-23%,-29
COc1ccccc1N1CCN(C(=O)CCc2c[nH]c3ccccc23)CC1,8%,·,·
On1c2c(c3c4nonc4ccc31)CCCC2,32µM*,16µM*,?
Cc1cccc(N(CC(=O)NC2CCCCC2)C(=O)Cn2nnc(-c3ccc(C)o3)n2)c1,-6%,·,·
C=CCN1C(=O)/C(=C2\SC(N3CCOCC3)=NC2=O)c2cc(Br)ccc21,3.5µM*,-15%,-28
CC(=O)N1CCN(C(=O)CSc2nc3c(cnn3-c3ccccc3)c(=O)[nH]2)CC1,25µM*,?,?
COc1ccc2c(c1)sc(N)[n+]2Cc1cc(C)cc2cccnc12,?,-15%,?
CCC1Oc2ccccc2N(CC(=O)NCc2ccco2)C1=O (stereo unspecified),-9%,·,·
CN(C)C1CCN(C(=O)c2ccc(-n3c(=O)c(=O)[nH]c4ccccc43)cc2)C1 (stereo unspecified),9%,-7%,·
Cc1cc(C)c2cc(CN(Cc3ccco3)C(=O)NCc3ccccc3)c(=O)[nH]c2c1,?,·,-8
COc1ccc2c(c1)C(=O)[C@@H](OC(=O)NCCc1ccc(OC)c(OC)c1)[C@H](c1ccc(OC)c(Br)c1)O2,-5%,-13%,·
CC1CC(C)(C)NC(=S)N1CCC(=O)N1c2ccccc2CC1C (stereo unspecified),4%,·,·
CCCCc1cc2c(cn1)=C(OC(=O)C1CCCC1)C(C)(OC(=O)CC)C(=O)C=2 (stereo unspecified),?,-3%,·
CN(C)CCNC(=O)/C(=C/c1ccc(-c2cccc(Cl)c2)o1)NC(=O)c1ccccc1,-15%,-9%,24
Cc1cc(C)c2c(-n3cccc3)nn(C)c2n1,-4%,-16%,-109*
CC(=O)N1CCN(c2ccc(NCc3ccc(C)cc3)cc2)CC1,?,0%,?
Cc1c(NC(=S)NC(=O)C(C)(C)C)cccc1[N+](=O)[O-],?,-14%,?
COc1ccc(C(C)C)cc1S(=O)(=O)n1ccnc1C,-11%,-6%,?
Cc1noc(C)c1C(=O)OCC(=O)Nc1c(F)cccc1F,-1%,·,·
Cc1ccsc1/C=C\C1=NCCCN1C,5%[20.9 µM],-8%,·
O=C(O)CN(CCN(CC(=O)O)CC(=O)O)CC(=O)O.[Cu],-2%[13.5 µM],1%,·
Cc1[nH]c2ccccc2c1[C@H]1[C@@H](CC#N)C1(C)C,22µM*,-26%,25
CC(=O)Nc1ccc(S(=O)(=O)NCC2CCC(C(=O)NC3CCCCCC3)CC2)cc1 (stereo unspecified),11%,-18%,6
SMILES,ALDH1A1 inh,HPGD inh,PNC inhibitor
COc1cc2c(cc1OC)C1(CCCC1)C(N)=C2C#N,6%,-12%,-100*
O=C(OCc1nnc(-c2ccccc2)o1)c1cc([N+](=O)[O-])ccc1Cl,-6%,·,·
O=C(C1CC(=O)N(C2CCCC2)C1)N1CCN(c2ccccc2F)CC1 (stereo unspecified),3%,4%,27
O=C(Nc1ccc(NC(=O)c2ccco2)cc1)c1cnccn1,25µM*,-21%,33
O=C(Cc1cccs1)N/N=C/C=C/c1ccco1,4µM*,?,19
CCOc1ccc(N=C2NC(=O)/C(=C/C(=O)OC)S2)cc1,-8%,?,-29
CCN1C(=O)CC(C(=O)Nc2ccc(F)cc2)SC1=Nc1cccc(OC)c1 (stereo unspecified),10µM*,-3%,?
Cc1ccc(N(C)C(=O)N2CCN(S(=O)(=O)c3ccc4ccccc4c3)CC2)cc1,?,-4%,-1
CCOc1ccc(NC(=S)N/N=C(\C)Cc2ccc(OC)cc2)cc1,-3%,?,64
O=C(Nc1ccc(O)c(-c2nc3ccccc3o2)c1)C1(c2ccc(Br)cc2)CCCC1,4%,-7%,13
Cc1ccc(S(=O)(=O)N2CCC(=O)N(CCOCc3cccc(C(F)(F)F)c3)CC2)cc1,-6%,-2%,-81*
CCOc1ccc(-c2noc(CCCC(N)=O)n2)cc1OC,-8%,-16%,26
